Reference: PubChem BioAssay (Tox21)
Where “and” joins values, the source holds several entries; their conditions need not be identical. Equal values may be shown once. Records with an inconclusive call do not appear. Where a structure was tested more than once in an assay, its records may differ in their call. Calls of active or inactive are those of the source. Unless noted, calls come from the whole dose curve; as a rule, active = well fitted curve in the direction sought with a large enough effect in the repeat runs; inconclusive = weak or mixed curves; inactive = no such curve, though single readings can be large; an effect the other way counts as inactive or inconclusive.

Assays:
[1] = qHTS assay to identify small molecule antagonists of the glucocorticoid receptor (GR) signaling pathway - cell viability counter screen (AID 720693); note: nearly all actives have a fitted effect of over 55% in size
[2] = qHTS assay for identifying genotoxic compounds that show differential cytotoxicity against isogenic chicken DT40 cell lines with known DNA damage response pathways - wild type cell line (AID 743012); note: nearly all actives have a fitted effect of over 60% in size; note: potency is the fitted concentration of half-maximal effect
Outline: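 Endpoint: CellTiter-Glo luminescence, 30 min RT. Cells: wild type DT40, 300/well. Exposure: compounds in DMSO, 40 h, 37 C/5% CO2, after ~0.5 h pre-incubation.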

[3] = qHTS assay for identifying genotoxic compounds that show differential cytotoxicity against isogenic chicken DT40 cell lines with known DNA damage response pathways - Rev3 mutant cell line (AID 743014); note: nearly all actives have a fitted effect of over 55% in size; note: potency is the fitted concentration of half-maximal effect
[4] = qHTS assay for identifying genotoxic compounds that show differential cytotoxicity against isogenic chicken DT40 cell lines with known DNA damage response pathways - Rad54/Ku70 mutant cell line (AID 743015); note: nearly all actives have a fitted effect of over 60% in size; note: potency is the fitted concentration of half-maximal effect
[5] = qHTS assay to identify small molecule antagonists of the androgen receptor (AR) signaling pathway - cell viability counter screen (AID 743033; note: nearly all actives have a fitted effect of over 45% in size; note: potency is the fitted concentration of half-maximal effect)
[6] = qHTS assay to identify small molecule antagonists of the androgen receptor (AR) signaling pathway using the MDA cell line - cell viability counter screen (AID 743041; note: nearly all actives have a fitted effect of over 45% in size; note: potency is the fitted concentration of half-maximal effect)
Outline: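 Viability read by CellTiter-Fluor fluorescence in the same wells as the antagonist screen, added after 15.5 h of a 16 h, 37C exposure. Human breast carcinoma MDA-kb2 AR-luc cells, compounds co-dosed with agonist R1881.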

[7] = target: Androgen receptor (Homo sapiens) (UniProt P10275); assay: qHTS assay to identify small molecule antagonists of the androgen receptor (AR) signaling pathway (AID 743035; active = well fitted inhibition curve with a large enough effect in the signal ratio in the repeat runs, not every such curve was filed as active; the % refers to the signal ratio)
Androgen receptor (Homo sapiens), sequence (P10275 whole entry, looked up): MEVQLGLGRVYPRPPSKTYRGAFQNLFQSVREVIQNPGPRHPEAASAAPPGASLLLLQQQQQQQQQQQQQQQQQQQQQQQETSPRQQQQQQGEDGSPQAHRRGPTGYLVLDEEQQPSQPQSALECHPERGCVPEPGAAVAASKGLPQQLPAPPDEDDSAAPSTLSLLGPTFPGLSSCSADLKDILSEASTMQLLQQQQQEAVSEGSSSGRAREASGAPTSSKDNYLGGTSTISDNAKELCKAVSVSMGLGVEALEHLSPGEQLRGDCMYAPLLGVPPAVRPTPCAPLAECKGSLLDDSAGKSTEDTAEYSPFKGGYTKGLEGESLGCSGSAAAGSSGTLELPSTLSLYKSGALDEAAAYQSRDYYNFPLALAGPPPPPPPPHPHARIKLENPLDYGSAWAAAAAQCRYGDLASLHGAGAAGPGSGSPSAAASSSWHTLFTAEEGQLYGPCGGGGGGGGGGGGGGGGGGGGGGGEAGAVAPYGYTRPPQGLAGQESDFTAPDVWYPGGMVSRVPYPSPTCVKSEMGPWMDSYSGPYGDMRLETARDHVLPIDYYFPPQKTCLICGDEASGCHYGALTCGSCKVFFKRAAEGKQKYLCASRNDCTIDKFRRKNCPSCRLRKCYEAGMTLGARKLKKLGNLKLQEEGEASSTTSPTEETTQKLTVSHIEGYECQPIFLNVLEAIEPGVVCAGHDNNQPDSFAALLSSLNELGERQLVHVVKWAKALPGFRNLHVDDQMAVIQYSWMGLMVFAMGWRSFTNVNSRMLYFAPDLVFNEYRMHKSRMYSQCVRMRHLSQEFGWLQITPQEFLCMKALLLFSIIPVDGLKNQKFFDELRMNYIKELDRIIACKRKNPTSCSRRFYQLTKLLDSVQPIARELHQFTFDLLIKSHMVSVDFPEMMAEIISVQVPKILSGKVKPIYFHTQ
Outline: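 R1881 agonist challenge of a HEK293 UAS-beta-lactamase AR reporter line in the presence of compound (16 h, 37C); signal taken as FRET fluorescence after 2 h with LiveBLAzer B/G substrate at room temperature.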

[8] = target: Androgen receptor (Homo sapiens) (UniProt P10275); assay: qHTS assay to identify small molecule agonists of the androgen receptor (AR) signaling pathway (AID 743036; active = well fitted activation curve with a large enough effect in the signal ratio in the repeat runs, with a control signal flat, not every such curve was filed as active; the % refers to the signal ratio; note: potency is the fitted concentration of half-maximal effect)
Outline: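 Fluorescence from a beta-lactamase FRET substrate served as read-out in AR-UAS-bla GripTite HEK293 cells. Cells were treated with DMSO-dissolved compounds for 16 h at 37C, then with LiveBLAzer B/G substrate for 2 h at room temperature.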

[9] = target: Androgen receptor (Homo sapiens) (UniProt P10275); assay: qHTS assay to identify small molecule agonists of the androgen receptor (AR) signaling pathway using the MDA cell line (AID 743040; note: nearly all actives have a fitted effect of over 20% in size); details: MDA-kb2 AR-luc cells, MMTV luciferase, 16 h, stronger effect = higher value
Outline: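 Luciferase agonist assay: 16 h compound exposure at 37C without CO2 in MDA-kb2 AR-luc cells, whose MMTV promoter responds to both AR and GR. Luminescence measured after 30 min room-temperature incubation with ONE-Glo.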

[10] = target: Androgen receptor (Homo sapiens) (UniProt P10275); assay: qHTS assay to identify small molecule antagonists of the androgen receptor (AR) signaling pathway using the MDA cell line (AID 743042; note: nearly all actives have a fitted effect of over 55% in size)
Outline: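 Antagonist mode: compounds plus R1881 agonist added to MDA-kb2 AR-luc cells, incubated 16 h at 37C. Luciferase reporter luminescence quantified, with multiplexed CellTiter-Fluor readout for cell viability.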
% is set by controls: 0 for no effect and ±100 for the full control effect.

Cc1ccccc1C=O
inactive: Potency [1] | Potency [2] | Potency [3] | Potency [4] | Potency [5] | Potency [6]

NC(N)=S
inactive: Potency [1] | Potency [2] | Potency [3] | Potency [4] | Potency [5] | Potency [6]

CCCCCCCCCCCC(=O)N(C)CC(=O)O
inactive: Potency [1] | activity, negative = cytotoxicity [3] 3.78% [at 8.53 µM] | activity change, negative = cytotoxicity [4] -12.4% [at 8.55 µM] | activity change, negative = cytotoxicity [5] 1.79% [at 7.04 µM] | Potency [6]
active: Potency [3] 66.4 µM | Potency [4] 66.4 µM

Cc1ccc(C(C)C)cc1
inactive: Potency [1] | Potency [3] | Potency [4] | Potency [5] | Potency [7] | Potency [8] | activity change ([9]; at 70.3 µM (top of the series)) 1.12% | activity change ([9]; at 95 µM (top of the series)) 0.115% | Potency [6] | Potency [10]

CC(=O)OCCC(C)C
inactive: Potency [1] | Potency [2] | Potency [3] | Potency [4] | Potency [5] | Potency [6]

N[C@@H](Cc1cc(I)c(Oc2ccc(O)c(I)c2)c(I)c1)C(=O)O
23.7 µM (active) and inactive: Potency [3]
inactive: Potency [1] | Potency [4] | Potency [5] | Potency [6]
29.8 µM (active) and inactive: Potency [2]

Brc1ccc(Oc2ccc(Br)cc2)cc1
inactive: Potency [1] | Potency [2] | Potency [3] | Potency [4] | Potency [5] | Potency [6]

CCc1cccc(CC)c1N
inactive: Potency [1] | Potency [3] | Potency [4] | Potency [5] | Potency [7] | Potency [8] | activity change ([9]; at 70.3 µM (top of the series)) 0.738% | activity change ([9]; at 95 µM (top of the series)) 0.21% | Potency [6] | Potency [10]

OC[C@H]1O[C@@H](Oc2ccc(O)cc2)[C@H](O)[C@@H](O)[C@@H]1O
inactive: Potency [1] | Potency [2] | Potency [4] | Potency [5] | Potency [6]
inactive and 30.6 µM (active): Potency [3]

CCN(CC)CCNC(=O)c1ccc(N)cc1
inactive: Potency [1] | Potency [2] | Potency [3] | Potency [4] | Potency [5] | Potency [6]

O=C(NCC1CCCCN1)c1cc(OCC(F)(F)F)ccc1OCC(F)(F)F (configuration not stated)
29.8 µM (active) and inactive: Potency [2]
inactive: Potency [1] | Potency [5] | Potency [6]

C=CC(=O)NCOCCCC
inactive: Potency [1] | Potency [2] | Potency [3] | Potency [4] | Potency [5] | Potency [6]

CC(=O)Nc1ccc(CC(=O)O)cc1
inactive: Potency [1] | Potency [3] | Potency [4] | Potency [5] | Potency [6]

COC(=O)CCCCC(=O)OC
inactive: Potency [1] | Potency [2] | Potency [3] | Potency [4] | Potency [5] | Potency [6]

CC(=O)C(C)C
inactive: Potency [1] | Potency [2] | Potency [3] | Potency [4] | Potency [5] | Potency [6]

O=C1C(N(CO)C(=O)NCO)N(CO)C(=O)N1CO (configuration not stated)
inactive: Potency [1] | Potency [2] | Potency [3] | Potency [4] | Potency [5] | Potency [6]

CCCCCCCC(=O)O
inactive: Potency [1] | Potency [2] | Potency [3] | Potency [4] | Potency [5] | Potency [6]

CCCCC(=O)O
inactive: Potency [1] | Potency [2] | Potency [3] | Potency [4] | Potency [5] | Potency [6]

Cc1ccc(Cl)cc1
inactive: Potency [1] | Potency [2] | Potency [3] | Potency [4] | Potency [5] | Potency [6]

Nc1nc(N)c2nc(-c3ccccc3)c(N)nc2n1
inactive: Potency [1] | activity change ([9]; at 70.3 µM (top of the series)) 18% | Potency [6] | Potency [10]
active: Potency [3] 9.44 µM and 3.9 µM and 6.11 µM | Potency [4] 26.6 µM and 6.94 µM and 21.7 µM | Potency [5] 49.5 µM | Potency [8] 21.3 µM and 49.5 µM and 49 µM

Cc1ccncc1
inactive: Potency [1] | Potency [2] | Potency [3] | Potency [4] | Potency [5] | Potency [6]

O=C(Cl)c1ccc(C(=O)Cl)cc1
inactive: Potency [1] | Potency [2] | Potency [3] | Potency [4] | Potency [5] | Potency [6]

CN=C(NC#N)NCCSCc1nc[nH]c1C
inactive and 54 µM (active): Potency [3]
inactive and 13.6 µM (active): Potency [4]
inactive: Potency [1] | Potency [2] | Potency [5] | Potency [6]

CC(=O)c1nccs1
inactive: Potency [1] | Potency [2] | Potency [3] | Potency [4] | Potency [5] | Potency [6]

COc1ccc2cc3[n+](cc2c1OC)CCc1cc2c(cc1-3)OCO2
active: Potency [2] 2.37 µM and 4.36 µM | Potency [3] 3.35 µM and 3.09 µM | Potency [4] 4.22 µM and 5.49 µM | Potency [6] 22.1 µM and 7.75 µM
inactive: Potency [1]

CCCCCCCCC(=O)O
inactive: Potency [1] | Potency [3] | Potency [4] | Potency [5] | Potency [6]

CCc1cccc(O)c1
inactive: Potency [1] | Potency [3] | Potency [4] | Potency [5] | Potency [6]

O=C(c1ccccc1)c1ccc(O)c(O)c1O
inactive: Potency [1] | Potency [5] | Potency [6]
active: Potency [3] 61.1 µM | Potency [4] 61.1 µM
